Our source for the Potency values is PubChem BioAssay (Tox21).

Assay [1] in a line: qHTS assay for identifying genotoxic compounds that show differential cytotoxicity against isogenic chicken DT40 cell lines with known DNA damage response pathways - wild type cell line (AID 743012). Further: nearly all actives have a fitted effect of over 60% in size. Further: potency means the concentration at half of the fitted maximal effect. The method, boiled down: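 Viability by ATP luminescence (CellTiter-Glo, 30 min RT) after 40 h compound treatment at 37 C/5% CO2, using 300 parental DNA repair-proficient DT40 cells per well.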
A general note: In qHTS, concentration-response curves come from the screen itself.

Assay [2] is described as follows: qHTS assay for identifying genotoxic compounds that show differential cytotoxicity against isogenic chicken DT40 cell lines with known DNA damage response pathways - Rev3 mutant cell line (AID 743014). Further: nearly all actives have a fitted effect of over 55% in size. Further: potency means the concentration at half of the fitted maximal effect.
A short description of assay [3]: qHTS assay for identifying genotoxic compounds that show differential cytotoxicity against isogenic chicken DT40 cell lines with known DNA damage response pathways - Rad54/Ku70 mutant cell line (AID 743015). Further: nearly all actives have a fitted effect of over 60% in size. Further: potency means the concentration at half of the fitted maximal effect.
The nature of assay [4]: qHTS assay to identify small molecule antagonists of the androgen receptor (AR) signaling pathway using the MDA cell line - cell viability counter screen (AID 743041; further: nearly all actives have a fitted effect of over 45% in size; further: potency means the concentration at half of the fitted maximal effect). Summed up: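 Viability read by CellTiter-Fluor fluorescence in the same wells as the antagonist screen, added after 15.5 h of a 16 h, 37C exposure. Human breast carcinoma MDA-kb2 AR-luc cells, compounds co-dosed with agonist R1881.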

Assay [5] in a line: qHTS assay to identify small molecule antagonists of the thyroid receptor (TR) signaling pathway - cell viability counter screen (AID 743064). Further: nearly all actives have a fitted effect of over 50% in size. Further: potency means the concentration at half of the fitted maximal effect. Summed up:
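Counter screen for cytotoxicity: compound plus T3 (1 nM final) on GH3.TRE-Luc cells, 23.5 h at 37 °C, then fluorescence viability readout with CellTiter-Fluor.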

Assay [6] in a line: qHTS assay to identify small molecule antagonists of the thyroid receptor (TR) signaling pathway (AID 743065). Further: nearly all actives have a fitted effect of over 55% in size. Further: potency means the concentration at half of the fitted maximal effect. The method, boiled down:
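Antagonism measured as loss of luciferase signal in GH3 cells stably carrying a TRE-luciferase reporter, co-treated with compound and T3 (1 nM final) for 23.5 h at 37 C. Viability was read in the same well by CellTiter-Fluor.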

In assay [7] the test system is thyroid hormone receptor (rat, GH3 cells). In words: qHTS assay to identify small molecule agonists of the thyroid receptor (TR) signaling pathway (AID 743066; calls by dose curve).
For assay [8], the target named is Estrogen receptor (Homo sapiens) (UniProt P03372). The assay can be described thus: qHTS assay to identify small molecule antagonists of the estrogen receptor alpha (ER-alpha) signaling pathway (AID 743069; active means well fitted curve in the direction sought with a large enough effect in the signal ratio in the repeat runs, not every such curve was filed as active; inconclusive means weak or mixed curves, or effect the other way; inactive means no such curve, though single readings can be large or run the other way; the % refers to the signal ratio; further: potency means the concentration at half of the fitted maximal effect). Summed up: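 Antagonist mode: compounds in DMSO were co-added with 17beta-estradiol to ER-alpha-bla HEK293 cells (2% charcoal-stripped serum) and left 18 h at 37C. Reporter inhibition was measured as FRET fluorescence after 2 h LiveBLAzer substrate at room temperature.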

A short description of assay [9]: qHTS assay to identify small molecule antagonists of the estrogen receptor alpha (ER-alpha) signaling pathway - cell viability counter screen (AID 743074; calls by dose curve;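 further: HEK293 cells carrying ER-alpha-UAS-bla reporter stimulated with 17beta-estradiol; nearly all actives have a fitted effect of over 45% in size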).
Assay [10] has as its target Estrogen receptor (Homo sapiens) (UniProt P03372). In words: qHTS assay to identify small molecule agonists of the estrogen receptor alpha (ER-alpha) signaling pathway (AID 743075; calls by dose curve;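 further: HEK293 GripTite cells with ER-alpha and UAS-driven beta-lactamase reporter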).
For assay [11] the target is unchanged. In words: qHTS assay to identify small molecule agonists of the estrogen receptor alpha (ER-alpha) signaling pathway using the BG1 cell line (AID 743079). Further: nearly all actives have a fitted effect of over 20% in size. Further: potency means the concentration at half of the fitted maximal effect.
The nature of assay [12]: qHTS assay to identify small molecule antagonists of the estrogen receptor alpha (ER-alpha) signaling pathway using the BG1 cell line (AID 743080; calls by dose curve;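 further: BG1 cells stimulated with 17beta-estradiol alongside compound; nearly all actives have a fitted effect of over 25% in size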; further: potency means the concentration at half of the fitted maximal effect). The method, boiled down:
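Quantitative HTS on the Tox21 10K library: BG1 cells with endogenous ER-alpha and ERE-luciferase reporter, 17beta-estradiol stimulation, 21.5 h compound exposure, luminescence endpoint with parallel fluorescence cytotoxicity counter-read.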

The nature of assay [13]: qHTS assay to identify small molecule antagonists of the estrogen receptor alpha (ER-alpha) signaling pathway using the BG1 cell line - cell viability counter screen (AID 743081).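 Further: compound given together with 17beta-estradiol as the ER stimulus; nearly all actives have a fitted effect of over 45% in size.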 Further: potency means the concentration at half of the fitted maximal effect.
Assay [14] deals with Aromatase (Homo sapiens) (UniProt P11511). In words: qHTS assay to identify aromatase inhibitors (AID 743083). Further: series mostly up to about 70 µM; nearly all actives have a fitted effect of over 55% in size.
The nature of assay [15]: qHTS assay to identify small molecule antagonists of the androgen receptor (AR) signaling pathway - cell viability counter screen (AID 743033; further: nearly all actives have a fitted effect of over 45% in size; further: potency means the concentration at half of the fitted maximal effect).
The target in assay [16] is Androgen receptor (Homo sapiens) (UniProt P10275). The assay can be described thus: qHTS assay to identify small molecule antagonists of the androgen receptor (AR) signaling pathway (AID 743035; active means well fitted inhibition curve with a large enough effect in the signal ratio in the repeat runs, not every such curve was filed as active; inconclusive means weak or mixed curves, or effect the other way; inactive means no such curve, though single readings can be large or run the other way; the % refers to the signal ratio; further: potency means the concentration at half of the fitted maximal effect). Summed up:
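Antagonist mode: AR-bla HEK293 cells co-treated with test compounds and agonist R1881 for 16 h at 37C, 5% CO2. Beta-lactamase activity read as FRET fluorescence after 2 h room-temperature substrate loading.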

Assay [17] shares this target. In words: qHTS assay to identify small molecule agonists of the androgen receptor (AR) signaling pathway (AID 743036; active means well fitted activation curve with a large enough effect in the signal ratio in the repeat runs, with a control signal flat, not every such curve was filed as active; inconclusive means weak or mixed curves, or effect the other way; inactive means no such curve, though single readings can be large or run the other way; the % refers to the signal ratio). Summed up: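 In this Tox21 qHTS, 2,000 HEK293 AR-bla cells per well were incubated with compounds for 16 h at 37C and 5% CO2. Fluorescence intensity was recorded 2 h after adding LiveBLAzer B/G FRET substrate at room temperature.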
Assay [18] has the same target. The assay can be described thus: qHTS assay to identify small molecule agonists of the androgen receptor (AR) signaling pathway using the MDA cell line (AID 743040; further: nearly all actives have a fitted effect of over 20% in size; further: potency means the concentration at half of the fitted maximal effect). Summed up: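 Luciferase agonist assay: 16 h compound exposure at 37C without CO2 in MDA-kb2 AR-luc cells, whose MMTV promoter responds to both AR and GR. Luminescence measured after 30 min room-temperature incubation with ONE-Glo.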

Assay [19] has the same target. The assay can be described thus: qHTS assay to identify small molecule antagonists of the androgen receptor (AR) signaling pathway using the MDA cell line (AID 743042; further: nearly all actives have a fitted effect of over 55% in size; further: potency means the concentration at half of the fitted maximal effect). Summed up: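 Antagonist mode: compounds plus R1881 agonist added to MDA-kb2 AR-luc cells, incubated 16 h at 37C. Luciferase reporter luminescence quantified, with multiplexed CellTiter-Fluor readout for cell viability.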

A short description of assay [20]: qHTS assay to identify small molecule antagonists of the glucocorticoid receptor (GR) signaling pathway - cell viability counter screen (AID 720693). Further: nearly all actives have a fitted effect of over 55% in size.

A number with no mark means an inactive call. Activity calls are given as the source filed them. Unless noted, the call rests on the fitted dose curve; in most records, active means well fitted curve in the direction sought with a large enough effect in the repeat runs; inconclusive means weak or mixed curves; inactive means no such curve, though single readings can be large; an effect the other way counts as inactive or inconclusive.

Aromatase (Homo sapiens), sequence (P11511 whole entry, looked up): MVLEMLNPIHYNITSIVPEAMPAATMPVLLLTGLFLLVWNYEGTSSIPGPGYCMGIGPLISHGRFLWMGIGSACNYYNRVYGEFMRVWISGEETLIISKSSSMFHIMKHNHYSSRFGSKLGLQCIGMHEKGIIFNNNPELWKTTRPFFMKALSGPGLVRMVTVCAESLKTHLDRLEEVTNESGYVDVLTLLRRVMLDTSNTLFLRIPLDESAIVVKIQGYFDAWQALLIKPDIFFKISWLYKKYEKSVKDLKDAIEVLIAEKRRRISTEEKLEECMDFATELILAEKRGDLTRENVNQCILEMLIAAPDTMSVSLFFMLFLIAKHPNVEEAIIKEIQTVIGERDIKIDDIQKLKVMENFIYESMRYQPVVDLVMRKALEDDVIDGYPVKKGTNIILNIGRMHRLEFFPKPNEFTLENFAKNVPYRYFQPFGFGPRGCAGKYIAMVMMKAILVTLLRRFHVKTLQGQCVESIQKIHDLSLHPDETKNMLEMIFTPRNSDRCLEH
Estrogen receptor (Homo sapiens), sequence (P03372 whole entry, looked up): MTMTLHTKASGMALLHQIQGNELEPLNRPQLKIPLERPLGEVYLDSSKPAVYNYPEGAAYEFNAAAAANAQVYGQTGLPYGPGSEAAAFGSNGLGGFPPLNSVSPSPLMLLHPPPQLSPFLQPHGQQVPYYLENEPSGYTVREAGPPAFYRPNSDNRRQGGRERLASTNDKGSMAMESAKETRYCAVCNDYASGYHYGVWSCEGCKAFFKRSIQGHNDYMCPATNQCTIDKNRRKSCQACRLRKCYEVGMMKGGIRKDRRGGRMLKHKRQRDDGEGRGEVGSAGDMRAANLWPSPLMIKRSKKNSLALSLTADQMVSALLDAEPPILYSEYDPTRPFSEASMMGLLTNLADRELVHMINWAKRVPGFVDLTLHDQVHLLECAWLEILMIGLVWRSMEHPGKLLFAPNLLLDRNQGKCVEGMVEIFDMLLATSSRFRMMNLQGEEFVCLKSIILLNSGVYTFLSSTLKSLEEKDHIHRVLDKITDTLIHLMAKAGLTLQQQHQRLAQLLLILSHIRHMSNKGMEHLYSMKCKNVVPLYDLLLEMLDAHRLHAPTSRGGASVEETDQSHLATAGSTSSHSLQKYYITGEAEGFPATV
Androgen receptor (Homo sapiens), sequence (P10275 whole entry, looked up): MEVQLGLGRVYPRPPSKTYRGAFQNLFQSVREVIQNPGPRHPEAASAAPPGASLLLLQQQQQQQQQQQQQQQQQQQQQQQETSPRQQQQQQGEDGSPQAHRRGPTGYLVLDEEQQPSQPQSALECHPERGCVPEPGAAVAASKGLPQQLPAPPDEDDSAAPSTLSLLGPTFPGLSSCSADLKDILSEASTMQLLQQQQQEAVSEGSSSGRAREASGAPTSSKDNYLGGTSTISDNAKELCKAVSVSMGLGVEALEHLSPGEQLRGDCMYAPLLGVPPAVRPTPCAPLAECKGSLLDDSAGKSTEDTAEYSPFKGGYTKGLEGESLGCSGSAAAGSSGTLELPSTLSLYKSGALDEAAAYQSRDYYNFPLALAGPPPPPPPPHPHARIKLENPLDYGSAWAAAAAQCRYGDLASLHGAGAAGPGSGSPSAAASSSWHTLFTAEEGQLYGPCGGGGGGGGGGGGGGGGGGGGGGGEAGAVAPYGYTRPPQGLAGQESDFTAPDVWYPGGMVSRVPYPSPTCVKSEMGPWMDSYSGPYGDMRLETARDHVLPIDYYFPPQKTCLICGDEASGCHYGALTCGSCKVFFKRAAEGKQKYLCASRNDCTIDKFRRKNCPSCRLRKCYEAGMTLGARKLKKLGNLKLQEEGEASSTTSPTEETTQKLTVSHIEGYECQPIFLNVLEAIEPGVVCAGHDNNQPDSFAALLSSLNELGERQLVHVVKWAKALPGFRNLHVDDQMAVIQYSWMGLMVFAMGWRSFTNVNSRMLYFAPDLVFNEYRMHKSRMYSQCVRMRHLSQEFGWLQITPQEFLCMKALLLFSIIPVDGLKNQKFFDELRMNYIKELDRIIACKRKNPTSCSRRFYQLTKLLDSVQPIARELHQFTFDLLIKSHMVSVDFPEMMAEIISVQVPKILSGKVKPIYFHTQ

Consider `COC(C)OC`, for which the Potency entry in [1], in assay [2], in assay [3], in assay [4], in [5] and in assay [6] was “inactive” throughout. Also, the Potency result in assay [7], in assay [8], in [9], in assay [10], in assay [11] and in [12] was “inactive” throughout. For the same compound, the Potency entry in assay [13] and in [14] was “inactive” in each case.
Turning to `CN1CCC(=C2c3ccccc3Sc3ccccc32)CC1`, the Potency in [1] was 5.31 µM (active); in assay [2], 5.96 µM (active); in [15] it was 23.9 µM (active); in assay [16], 26.8 µM (active); in assay [19], 29.8 µM (active); in assay [6], 8.41 µM (active). Besides, the Potency result in assay [17], in [18] and in assay [11] was “inactive” in each case.
In the case of `Nc1cccc([N+](=O)[O-])c1`, the Potency result in assay [1], in assay [2], in assay [3], in assay [15], in assay [16] and in assay [17] was “inactive” each time. Also, the Potency result in [18], in assay [4], in assay [19], in [5], in assay [6] and in assay [7] was “inactive” throughout. In addition, the Potency result in assay [8], in [9], in assay [10], in assay [11], in assay [12] and in [13] was “inactive” each time.
With `O=S(c1cc(Cl)cc(Cl)c1O)c1cc(Cl)cc(Cl)c1O`, the Potency result in assay [15], in [18], in assay [4], in assay [19], in assay [7] and in [9] was “inactive” throughout. Besides, the Potency entry in assay [10], in [11], in assay [12], in assay [13] and in assay [14] was “inactive” each time.
Consider `CC(C)(O)c1ccc(CNC(=O)c2cccnc2Oc2ccc(F)cc2)cc1`, for which the Potency entry in assay [20], in assay [4], in assay [6], in assay [7], in assay [9] and in assay [13] was “inactive” each time.
For the compound `CCCCCCCCCCCCCCCCCCOS(=O)(=O)O`, the Potency result in assay [3], in [15], in [4], in assay [7], in [9] and in assay [10] was “inactive” in each case. Moreover, the Potency entry in [11], in [12] and in assay [13] was “inactive” throughout. Further, the Potency in assay [6] is 48.6 µM (active).
`CCN(CC)c1ccc2c(-c3ccccc3C(=O)O)c3ccc(=[N+](CC)CC)cc-3oc2c1`: the Potency entry in [20], in assay [9], in assay [10] and in [12] was “inactive” throughout. Moreover, the Potency was 8.63 µM (active) in [2], 24.3 µM (active) in assay [4], 5.45 µM (active) in assay [5] and 9.69 µM (active) in assay [13].
Regarding `CC(=O)c1cccc([N+](=O)[O-])c1`, the Potency result in assay [20], in assay [15], in assay [4], in assay [5], in assay [6] and in assay [7] was “inactive” throughout. The Potency result in assay [8], in assay [9], in [10], in [11], in assay [12] and in [13] was “inactive” throughout. Moreover, the Potency entry in [14] was “inactive”.
In the case of `CCC(CC)Nc1ccc(C)c(C)c1`, the Potency entry in [20], in assay [15], in [4], in [7], in assay [8] and in assay [9] was “inactive” in each case. The Potency result in [10], in assay [11], in [12], in assay [13] and in assay [14] was “inactive” throughout.
Take `c1ccc(C(O[C@H]2CCCN(CCc3ccc4c(c3)OCO4)C2)c2ccccc2)cc1`: the Potency is 23.7 µM (active) in assay [1], 29.8 µM (active) in assay [2], 29.8 µM (active) in [3] and 26.6 µM (active) in assay [6]. Besides, the Potency result in [15], in assay [4], in assay [8], in [9], in [10] and in assay [11] was “inactive” in each case. For the same compound, the Potency entry in assay [12] and in [13] was “inactive” throughout.
As to `CCCCC1=NC2(CCCC2)C(=O)N1Cc1ccc(-c2ccccc2-c2nn[nH]n2)cc1`, the Potency entry in [20], in assay [15], in assay [4], in assay [8], in [9] and in assay [10] was “inactive” each time. Also, the Potency entry in [11], in assay [12], in assay [13] and in assay [14] was “inactive” throughout.
With `O=C(CS)Nc1ccccc1`, the Potency in assay [2] is 21.1 µM (active); in assay [3] it was 18.8 µM (active); in assay [8] it was 15.1 µM [inconclusive] (active); in assay [11] it was 21.1 µM (active). Besides, the Potency result in [7], in [9], in assay [10], in assay [12] and in assay [14] was “inactive” each time.
As to `CCCCC(=O)OCC(=O)[C@H]1[C@H](C)C[C@H]2[C@@H]3C[C@H](F)C4=CC(=O)C=C[C@]4(C)[C@@]3(F)[C@@H](O)C[C@@]21C`, the Potency entry in [20], in [4], in assay [19], in [5], in [7] and in assay [10] was “inactive” each time. The Potency entry in assay [11], in assay [13] and in [14] was “inactive” throughout. The Potency in assay [18] was 0.0047 µM (active).
With `CCC(=O)O[C@]1(C(=O)CCl)[C@@H](C)C[C@H]2[C@@H]3CCC4=CC(=O)C=C[C@]4(C)[C@@]3(F)[C@@H](O)C[C@@]21C`, the Potency in assay [1] is 13.3 µM (active); in [2], 2.37 µM (active); in [3], 29.8 µM (active); in assay [16], 7.56 µM (active); in [18], 0.0019 µM (active). In addition, the Potency entry in [4], in assay [19], in [5], in assay [6], in assay [7] and in assay [8] was “inactive” throughout. For the same compound, the Potency entry in [9], in assay [10], in assay [11], in assay [13] and in assay [14] was “inactive” throughout.
Take `Cn1c(=O)cc(Oc2ccc(F)cc2F)c2cnc(NCC(C)(C)O)nc21`: the Potency result in assay [20], in assay [15], in assay [4], in assay [5], in assay [6] and in assay [7] was “inactive” each time. Further, the Potency entry in [8], in assay [9], in assay [10], in [13] and in assay [14] was “inactive” in each case. In addition, the figures for the Potency in assay [3] and in [12] were 27.3 µM (active) and 19.3 µM (active), respectively.
Take `C=C1C(=C/C=C2\CCC[C@]3(C)[C@@H]([C@H](C)/C=C/[C@@H](O)C4CC4)CC[C@@H]23)C[C@@H](O)C[C@@H]1O`: the Potency in [1] is 11.9 µM (active); in [2], 11.9 µM (active); in [3], 13.3 µM (active); in assay [19], 26.6 µM (active); in assay [6], 26.6 µM (active); in assay [8], 21.3 µM [inconclusive] (active). Moreover, the Potency entry in [15], in assay [17], in [18], in assay [9], in assay [10] and in assay [11] was “inactive” each time. Moreover, the Potency result in [13] and in [14] was “inactive” each time.
For `CCOC(=O)Cc1cccc2ccccc12`, the Potency result in assay [20], in assay [3], in assay [15], in [4], in assay [5] and in assay [6] was “inactive” throughout. Besides, the Potency result in assay [7], in assay [9], in assay [10], in assay [11], in assay [12] and in assay [13] was “inactive” each time. Moreover, the Potency entry in assay [14] was “inactive”.
